aSyn 5UTR inh – MLPCN primary screen, SNCA 5' untranslated region | alpha-synuclein 5'UTR reporter, inhibitor activity | inhibition, % (tested at 7.5 µM) | 300,000 tested, 0.82% active; in the data active = inhibition above about 60%; inconclusive = no clear call, values can overlap the other calls;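 also: H4 neuroglioblastoma cells stably carrying SNCA 5'UTR luciferase fusion; 0% = DMSO wells and 100% = positive control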
Mdm2-MdmX inh – disrupts the human Mdm2-MdmX interaction; inhibition, % at 8 µM; SaOS-2 split-luciferase Mdm2/MdmX complementation, luminescence; 330,000 tested, 3% active; AID 485346; O15151+Q00987;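 active = inhibition of at least 50% at 8 µM in the primary screen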
Target sequence (O15151 whole entry, looked up): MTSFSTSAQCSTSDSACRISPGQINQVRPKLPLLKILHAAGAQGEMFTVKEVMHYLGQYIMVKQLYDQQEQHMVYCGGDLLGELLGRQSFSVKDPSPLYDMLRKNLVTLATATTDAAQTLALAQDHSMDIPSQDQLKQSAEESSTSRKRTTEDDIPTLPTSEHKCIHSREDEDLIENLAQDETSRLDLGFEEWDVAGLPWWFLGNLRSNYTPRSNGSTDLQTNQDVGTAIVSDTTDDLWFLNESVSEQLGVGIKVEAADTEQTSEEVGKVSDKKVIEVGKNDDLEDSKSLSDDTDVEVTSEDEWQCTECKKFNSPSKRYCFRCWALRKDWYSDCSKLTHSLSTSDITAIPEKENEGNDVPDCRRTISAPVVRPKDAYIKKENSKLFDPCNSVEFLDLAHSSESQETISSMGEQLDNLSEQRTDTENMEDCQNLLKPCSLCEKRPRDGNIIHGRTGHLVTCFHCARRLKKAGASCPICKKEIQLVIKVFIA
Target sequence (Q00987 whole entry, looked up): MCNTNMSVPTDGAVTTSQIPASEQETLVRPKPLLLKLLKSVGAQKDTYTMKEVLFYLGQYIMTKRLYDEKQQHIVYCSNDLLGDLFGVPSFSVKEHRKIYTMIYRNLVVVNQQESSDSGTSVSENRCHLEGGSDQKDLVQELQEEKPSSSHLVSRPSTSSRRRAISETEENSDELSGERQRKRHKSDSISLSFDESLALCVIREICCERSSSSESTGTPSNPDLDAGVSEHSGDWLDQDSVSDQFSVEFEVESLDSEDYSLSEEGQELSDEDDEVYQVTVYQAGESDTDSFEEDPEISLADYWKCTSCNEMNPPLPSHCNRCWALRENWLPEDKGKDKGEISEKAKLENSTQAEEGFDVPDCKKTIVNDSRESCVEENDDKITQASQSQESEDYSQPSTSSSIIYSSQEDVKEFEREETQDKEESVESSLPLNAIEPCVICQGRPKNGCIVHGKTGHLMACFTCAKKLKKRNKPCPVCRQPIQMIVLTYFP
A1 inh – inhibitors of the anti-apoptotic protein A1, read as caspase activation; MEF A1-2A-BIM cells, Caspase-Glo 3/7 luminescence, 3 h; percent of clofoctol response, vehicle zero; AID 2462; caspase activation, % (test concentration not listed); 330,000 tested, 0.066% active;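 active = over half of replicate activation scores above 10%, or exactly half above 10 with the replicate mean above 10; inconclusive = replicate mean below 10 yet half the replicates above 10; inactive = over half of replicates below 10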
Beta cell apopt – beta cell apoptosis inhibition | INS-1E cytokine-induced death, ATP luminescence, 48 h; percent of positive-control rescue, neutral wells zero | protection from apoptosis, % (concentration not given with the values) | 300,000 tested, 0.8% active | AID 435005;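 active = Every replicate reaches about 75%, or at least half do and their mean reaches it too, limit read from the data; inconclusive = At least half of replicates reach the limit but their mean does not; inactive = Under half of replicates reach the limit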;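 also: 0% = cytokine-treated negative control wells and 100% = positive control rescue; higher means more ATP so stronger rescue from cytokine killing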
CSC inhib – cancer stem cell inhibition. cancer stem cell-like cells viability, luminescence. inhibition, % at 7.5 µM. 300,000 tested, 1.1% active; in the data active = inhibition above about 75%; inconclusive = no clear call, values can overlap the other calls; tested in HMLE shEcad cells
Mdm2 MdmX conf – human Mdm2/MdmX binding inhibition, confirmed | luminescent assay | AID 489028 | shares compounds with Mdm2-MdmX inh | inhibition, % at 8 µM | 10,000 tested, 55% active; in the data active = inhibition above about 40%
Full FLuc ctr – inhibits full-length luciferase, flagging false Mdm2/MdmX hits. shares compounds with Mdm2-MdmX inh. SaOS-2 full-length luciferase counterscreen, luminescence. inhibition, % at 8 µM. 6,200 tested, 77% active. AID 504607;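 active = mean inhibition at 8 µM reaching about 37%, which flags the compound as non-specific, limit read from the data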;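 also: p53-null SaOS-2 cells with luciferase driven by a doxycycline-inducible promoter; compound on cells about two nights before reading with doxycycline added after day one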
* = called active by the depositor. Sampled rows, rich in hits. Any-hit rate of the full collection: about 4.1%.

`O=C(CCN1C(=O)/C(=C\c2ccccc2F)SC1=S)N1CCCCC1` gave aSyn 5UTR inh -117, Mdm2-MdmX inh 93*, A1 inh 0, Beta cell apopt -45, CSC inhib 66, Mdm2 MdmX conf 67* and Full FLuc ctr 105*.
COc1ccc(Nc2nc(N)nc(CCl)n2)cc1 was read as aSyn 5UTR inh -38, Mdm2-MdmX inh 87*, A1 inh 0, Beta cell apopt 1, CSC inhib -3, Mdm2 MdmX conf 87* and Full FLuc ctr 52*.
For CCOC(=O)C1=C(C)N(C)C(=O)NC1c1c(O)ccc2ccccc12 (centres undefined) the results were aSyn 5UTR inh 6, Mdm2-MdmX inh -17, A1 inh 2, Beta cell apopt -4 and CSC inhib -9.
Screening Oc1c(Cl)cc(Cl)cc1C=Nc1ccc(Br)cc1 returned aSyn 5UTR inh -14, Mdm2-MdmX inh 92*, A1 inh 0, Beta cell apopt -8, Mdm2 MdmX conf 52* and Full FLuc ctr 60*.
`COCCn1c(SCC(=O)Nc2ccc(F)cc2)nc2c([nH]c3ccccc32)c1=O` gave aSyn 5UTR inh -7, Mdm2-MdmX inh 2, A1 inh 1 and CSC inhib -6.
COc1cc(/C=C/[N+](=O)[O-])ccc1OC(=O)c1cc2ccccc2oc1=O was read as aSyn 5UTR inh -102, Mdm2-MdmX inh 51*, A1 inh 1, Beta cell apopt 18, CSC inhib 51 and Mdm2 MdmX conf 3.
Screening Cc1cc(C)n2nc(C(=O)OCC(=O)NCc3ccc(F)cc3)nc2n1 returned Mdm2-MdmX inh 0, A1 inh 1, Beta cell apopt 4 and CSC inhib -5.
For COc1ccccc1-c1nnc2sc(-c3ccc(N(C)C)cc3)nn12 the results were aSyn 5UTR inh 99*, Mdm2-MdmX inh 69*, A1 inh 0, Beta cell apopt -1, CSC inhib 54, Mdm2 MdmX conf 68* and Full FLuc ctr 94*.
`N#C/C(=C\C=C\c1ccccc1[N+](=O)[O-])C(=O)NC1CCCCC1` gave aSyn 5UTR inh -132, Mdm2-MdmX inh 99*, A1 inh 0, Beta cell apopt -15, CSC inhib 82*, Mdm2 MdmX conf 61* and Full FLuc ctr 54*.
Cc1ccc(/C(N)=N/OC(=O)c2cccc(F)c2)cc1 was read as aSyn 5UTR inh -262, Mdm2-MdmX inh -59, A1 inh -4, Beta cell apopt -5 and CSC inhib 4.
Screening CC(C)n1c(/C=C/[C@H](O)C[C@H](O)CC(=O)O)c(-c2ccc(F)cc2)c2ccccc21 returned Mdm2-MdmX inh 50*, A1 inh -1, Beta cell apopt 27, Mdm2 MdmX conf 46* and Full FLuc ctr 79*.
`COc1ccccc1NC(=O)NC1(C(=O)N2CCN(C)CC2)CCCCC1` gave aSyn 5UTR inh 2, Mdm2-MdmX inh 2, A1 inh 0, Beta cell apopt -3 and CSC inhib -8.
c1cc(SC2CCCCC2)cc(-c2nc3cnccn3c2NC2CCCCC2)c1 was read as Mdm2-MdmX inh 89*, A1 inh 1, Beta cell apopt -2, CSC inhib 104* and Mdm2 MdmX conf 29.
Screening Cc1ccc(NC(=O)CN(C)S(=O)(=O)c2ccc(Cl)s2)c(O)c1 returned Mdm2-MdmX inh -3, A1 inh 0, Beta cell apopt -1 and CSC inhib -3.
For O=C(OCc1cccc(F)c1)c1cc2ccccc2cc1O the results were aSyn 5UTR inh 2, Mdm2-MdmX inh -7, A1 inh 1, Beta cell apopt -4 and CSC inhib 1.
For O=C(N/N=C/c1sc(N2CCOCC2)nc1-c1ccccc1)c1cccc(S(=O)(=O)N2CCOCC2)c1 the results were aSyn 5UTR inh 87*, Mdm2-MdmX inh 76*, A1 inh 0, Beta cell apopt 113*, CSC inhib 24, Mdm2 MdmX conf 70* and Full FLuc ctr 43*.
For Cc1nn(C(C)C(=O)NC2CCCCCC2)c(=O)c2nn(-c3ccccc3)c(C)c12 (centres undefined) the results were aSyn 5UTR inh 1, Mdm2-MdmX inh 2, A1 inh 1, Beta cell apopt 7 and CSC inhib -20.
Screening CCCN(CCC)CCCNC(=O)c1cc2c(=O)n(CC)c3ccccc3c2s1 returned aSyn 5UTR inh -300, Mdm2-MdmX inh 71*, A1 inh 1, Beta cell apopt 5, CSC inhib 5, Mdm2 MdmX conf 58* and Full FLuc ctr 59*.
For O=C(CCn1cnc2ccccc21)N/N=C/C=C/c1ccccc1 the results were aSyn 5UTR inh -12, Mdm2-MdmX inh 22, A1 inh 1, Beta cell apopt -4 and CSC inhib 4.
`Cc1cc(NC(=O)CSCC(=O)N2CCN(c3ccccc3)CC2)no1` gave Mdm2-MdmX inh 8, A1 inh 1, Beta cell apopt -4 and CSC inhib -14.
CCc1ccc(Nc2n[n+](-c3ccccc3)c(-c3ccc(OCc4ccccc4)cc3)s2)cc1 was read as aSyn 5UTR inh -62, Mdm2-MdmX inh 26, A1 inh -1, Beta cell apopt 60 and CSC inhib 27.
O=C1/C(=C/c2ccccc2)SC(=S)N1CCCC(=O)N1CCCCC1CCO (centres undefined) was read as aSyn 5UTR inh -3, Mdm2-MdmX inh 85*, A1 inh -1, Beta cell apopt -59, CSC inhib 15, Mdm2 MdmX conf 57* and Full FLuc ctr 37*.
Cc1ccc(CNC(=O)c2ccc(N3CCC4(CC3)CC(c3ccccc3)=NO4)c(NC(=O)c3ccc(Cl)c([N+](=O)[O-])c3)c2)cc1 was read as aSyn 5UTR inh 16, Mdm2-MdmX inh 2, A1 inh 1, Beta cell apopt 1 and CSC inhib -5.
For CC(C)Cn1c(=O)c(C(=O)Nc2ccncc2)c(O)c2ccccc21 the results were aSyn 5UTR inh 66*, Mdm2-MdmX inh 69*, A1 inh 0, Beta cell apopt 19, CSC inhib 135*, Mdm2 MdmX conf 51* and Full FLuc ctr 38*.
For O=C(/C=C/c1cccc(Cl)c1)NCCN1CCOCC1 the results were aSyn 5UTR inh -1, Mdm2-MdmX inh 76*, A1 inh 0, Beta cell apopt -5, CSC inhib 1 and Mdm2 MdmX conf -18.
`Cc1ccc(SCC(=O)OC(C)C(=O)NC2CCCCC2C)c(C)c1` (centres undefined) gave Mdm2-MdmX inh 8, A1 inh -3, Beta cell apopt -5 and CSC inhib 12.
CCN(C(=O)CCS(=O)(=O)c1ccc2c(c1)oc(=O)n2C)c1ccc(OC)cc1 was read as aSyn 5UTR inh 0, Mdm2-MdmX inh 12, A1 inh 0, Beta cell apopt -6 and CSC inhib 0.
`O=C(Nc1cccnc1)c1ccc(COc2cc(Cl)ccc2Cl)o1` gave aSyn 5UTR inh 3, Mdm2-MdmX inh 0, A1 inh 0, Beta cell apopt -4 and CSC inhib 72.

Source: PubChem
